PubChem BioAssay (NCI)
This is part of a sample that, as a whole, favours compounds with a hit. Of some 83,000 tested, about 20% had one in any assay.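 Percent growth is the endpoint: 0 to 100 indicates growth inhibition (40 means 60% inhibition), 0 means no net growth, and negative values indicate cell death.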 A number with no mark means an inactive call. Active and inactive are the calls of the source. How the source made its calls: active means growth percent below 10; inactive means the rest.

Each compound was assayed on OVCAR-3 ovarian (assay: NCI-60 one-dose screen, 48 h (100 = growth as untreated, 0 = no growth, -100 = all killed)). Settings: 10 µM unless noted.
In the case of O=C(Cn1c2ccccc2c2ccncc21)N/N=C/c1c[nH]c2ccccc12, the growth is reported as 18.3%. Cc1ccc(-c2nc3c(N=Nc4ccc(S(N)(=O)=O)cc4)c(N)nn3c(N)c2C#N)cc1 was tested, and the growth was 23.6%. O=C(Nc1ccccc1Cl)c1c[nH]c(=O)c(-c2ccc(N3CCCOC4(CC4)C3)cc2)c1 was tested, and the growth was 64.5%. Work on OC(COc1ccccc1Cl)CN1CCN(c2ccc(Cl)cc2)CC1 (stereo not drawn) yielded a growth of 106%. Compound Nc1nccc2c1ccn2-c1ccc(NC(=O)Nc2cccc(C(F)(F)F)c2)cc1 has a growth of 80.8%. In the case of O=C(Nc1ccc(-n2ccc3c(NC(=O)c4ccccc4)nccc32)cc1)Nc1cccc(C(F)(F)F)c1, the growth is reported as 15.2%. Compound O=C1C(Cl)=C(Nc2ccccc2)C(=O)C(Cl)=C1Nc1ccccc1 has a growth of 119%. For CC(=O)Nc1ccc([I+]c2ccc([N+](=O)[O-])cc2)cc1, the growth was 94.9%. CCN1CCN(Cc2ccc(NC(=O)Nc3cccc(-n4ccc5c(NC(=O)c6ccccc6)nccc54)c3)cc2C(F)(F)F)CC1 was tested, and the growth was 57.3%. In the case of O=C(Nc1cccc(-n2ccc3c(NC(=O)c4ccccc4)nccc32)c1)c1cccc(C(F)(F)F)c1, the growth is reported as -8.09% (active). CC(=O)N[C@@H](CNC(=O)c1cc(NC(=O)c2cc(NC(=O)c3cc(NC(=O)c4nccn4C)cn3C)cn2C)cn1C)CC(=O)Nc1cn(C)c(C(=O)Nc2cc(C(=O)Nc3cc(C(=O)Nc4cc(C(=O)NCCCN(C)CCCNC(=O)c5cccc(C(=O)O)c5)n(C)c4)n(C)c3)n(C)c2)n1 showed a growth of 102%. CCOC(=O)c1cnc2c(OC)ccc(OC)c2c1Cl showed a growth of 108%. With NS(=O)(=O)c1ccc(Nc2nc(O)c(/C=C3\C=Nc4ccccc43)s2)cc1 the growth was 102%. CNC(=O)NN was tested, and the growth was 91.8%. In the case of Cc1cc(O[C@@H]2O[C@@H](C)[C@H](O)[C@@H](O)[C@H]2O)c2c3c(c(O[C@@H]4O[C@@H](C)[C@H](O)[C@@H](O)[C@H]4O)cc2c1)C(=O)c1c(O)cccc1C3=O, the growth is reported as 93.7%. In the case of Cc1cccc(Cc2cnc(NC(=O)CCc3ccc(C)o3)s2)c1, the growth is reported as 2.58% (active). For C=CC(=O)NC(=O)Nc1ccccc1Cl, the growth was 68.7%. With COc1cccc(-c2nc3sccn3c2-c2ccnc(NCCNC(=O)c3ccccc3)n2)c1 the growth was 89.1%. COc1ccc(-c2nn(-c3ccc(NC(=O)Nc4ccc(Cl)c(C(F)(F)F)c4)cc3)cc2-c2ccncc2)cc1Cl was tested, and the growth was -1.59% (active). Compound CC(C)CNCC(O)COc1ccc(C(C)(C)c2ccc(OCC(O)CNCC(C)C)cc2)cc1 (stereo not drawn) has a growth of 44.5%. Work on Cc1ccc2[nH]c3nc4cccnc4c(C)c3c2c1 yielded a growth of 99.8%. O=C(Nc1ccc(-n2ccc3c(NC(=O)c4ccccc4)nccc32)cc1)c1ccc(Cl)c(C(F)(F)F)c1 gave a growth of 22.9%. In the case of COc1ccc(-c2nn(-c3ccc(NC(=O)Nc4ccc(Cl)c(Cl)c4)cc3)cc2-c2ccncc2)cc1Cl, the growth is reported as 7.34% (active). In the case of Nc1nccc2c1ccn2-c1cccc(NC(=O)c2ccc(N3CCOCC3)c(C(F)(F)F)c2)c1, the growth is reported as -27.2% (active). For COc1ccc(/C=C/C(=O)/C=C(/C=C/c2ccc(OC)c(OC)c2OC)OB(F)F)c(OC)c1OC, the growth was 5.1% (active). Work on Cc1cc[n+](CCCC[n+]2ccc(C)cc2)cc1 yielded a growth of 106%. COC1=C(OC)C(=O)C=CC1=O showed a growth of 83.6%. For Cc1ccccc1C[P+](c1ccccc1)(c1ccccc1)c1ccccc1, the growth was 1.98% (active). In the case of CC/C(=C(\CC)c1ccc(OCCN(CC)CC)cc1)c1ccc(OCCN(CC)CC)cc1, the growth is reported as 45.5%. With COc1cccc(-c2nc3sccn3c2-c2ccnc(NCCNC(=O)Nc3cccc(C(F)(F)F)c3)n2)c1 the growth was 66.3%. With COc1ccc(-c2cnc(-c3ccc(F)cc3)[nH]2)cc1 the growth was 91.3%. For O=C(Nc1ccc(-n2cc(-c3ccncc3)c(-c3ccc(O)c(Cl)c3)n2)cc1)c1ccc(Cl)c(C(F)(F)F)c1, the growth was 4.18% (active). O=C(Nc1ccc(-n2ccc3c(NC(=O)c4ccccc4)ncnc32)cc1)c1ccc(Cl)c(C(F)(F)F)c1 was tested, and the growth was -3.5% (active). C=CC(=O)Nc1cccc(Nc2nc(Nc3ccc(OCCOC(F)F)cc3)ncc2F)c1 was tested, and the growth was 48.4%. O=[N+]([O-])c1cccc(C(c2ccccc2)c2ccccc2)c1 was tested, and the growth was 98.3%. With O=C(NCCNc1nccc(-c2c(-c3cccc(O)c3)nc3sccn23)n1)Nc1cccc(C(F)(F)F)c1 the growth was 76.7%. In the case of O=C(Nc1cccc(-n2ccc3c(NC(=O)c4ccccc4)nccc32)c1)c1cc(N2CCOCC2)cc(C(F)(F)F)c1, the growth is reported as -34.8% (active). Compound O=C(Nc1ccc(-n2cc(-c3ccncc3)c(-c3ccc(O)c(Cl)c3)n2)cc1)c1cc(C(F)(F)F)cc(C(F)(F)F)c1 has a growth of 49.8%.
